Measurements as given in the supplement of paper PMC10849652.
The full data set covers some 7,900 targets. This sample favours those with a hit. About 0.6% of all pairs of compound and target were hits.

Tests used:
Assay in all cases: log2 fold change, soluble protein after heating vs DMSO (PISA); higher = thermal stabilisation; K562 cells, 10 uM, 30 min; active = over 0.2 and 3.5 SD of the protein, either way, in both replicates (recomputed)
erlotinib = compound: C#Cc1cccc(Nc2ncnc3cc(OCCOC)c(OCCOC)cc23)c1 [erlotinib]
How it was run: (§1)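 Values are thermal stability changes relative to control samples and are taken from duplicates. They are stated as log2 fold changes. Before quantification by TMTpro 16plex LC-MS/MS with equalised channel sums, K562 cells at 2×10^6 cells/mL were treated with 10 μM compound for 30 min, heated in aliquots for 3 min across 48°C-58°C, pooled, extracted in PBS with 0.5% NP-40 at 4°C, and centrifuged at 21,000xg for 90 min to give the soluble supernatant.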

[1] = compound: C/C(=N\NC(=O)C1=CC(=CC=C1)S(=O)(=O)N2CCOCC2)/C3=C(C=CC(=C3)Cl)O
How it was run: as §1

[2] = compound: C1=CC(=C(C=C1Cl)C2=NC3=NC=CN=C3C(=N2)NC4=CC=NC=C4)F
How it was run: as §1

[3] = compound: C1=CC(=CC=C1C2=NC3=C(N2)C=C(C=C3)C(=O)N)OC4=CC=C(C=C4)Cl
How it was run: as §1

[4] = compound: C1=CC2=C(C=CC(=C2)/C=C\3/C(=O)NC(=NCC4=CC=CS4)S3)N=C1
How it was run: as §1

[5] = compound: C1=CC2=NC=CN=C2C=C1/C=C/3\C(=O)NC(=O)S3
How it was run: as §1

[6] = compound: C1=CC=C(C=C1)C2=NC(=C(N2)C3=CC=NC=C3)C4=CC(=C(C=C4)Cl)O
How it was run: as §1

[7] = compound: C1=CC=C2C(=C1)C3=NNC4=CC=CC(=C43)C2=O
How it was run: as §1

[8] = compound: C1CCN(C1)C(=O)NC2=CC=CC(=C2)NC3=NC=C(C(=N3)NCCC4=CN=CN4)Br
How it was run: as §1

[9] = compound: C1CN(CCC1(CC2=CC=C(C=C2)Cl)N)C3=NC=NC4=C3C=CN4
How it was run: as §1

IRAK-1-4 Inhibitor I = compound: C1COCCN1CCN2C3=CC=CC=C3N=C2NC(=O)C4=CC(=CC=C4)[N+](=O)[O-] [IRAK-1-4 Inhibitor I]
How it was run: as §1

ibrutinib = compound: C=CC(=O)N1CCC[C@@H](n2nc(-c3ccc(Oc4ccccc4)cc3)c3c(N)ncnc32)C1 [ibrutinib]
How it was run: as §1

[10] = compound: CC(=O)c1cnc2ccc(-c3cc(Cl)c(O)c(Cl)c3)nc2c1N[C@H]1CC[C@H](CN(C)C)CC1
How it was run: as §1

ralimetinib = compound: CC(C)(C)Cn1c(N)nc2ccc(-c3[nH]c(C(C)(C)C)nc3-c3ccc(F)cc3)nc21 [ralimetinib]
How it was run: as §1

[11] = compound: CC(C)(O)CC(=O)NCCn1ccc2ncnc(Nc3ccc(Oc4cccc(C(F)(F)F)c4)c(Cl)c3)c21
How it was run: as §1

[12] = compound: CC(C)C1=C2N=C(C=C(N2N=C1)NCC3=CC=CC=C3)NCCCCCCN
How it was run: as §1

[13] = compound: CC(C)C[C@@H](C=O)NC(=O)[C@H](CC(C)C)NC(=O)[C@H](CC(C)C)NC(=O)OCc1ccccc1
How it was run: as §1

pinometostat = compound: CC(C)N(C[C@H]1O[C@@H](n2cnc3c(N)ncnc32)[C@H](O)[C@@H]1O)[C@H]1C[C@@H](CCc2nc3cc(C(C)(C)C)ccc3[nH]2)C1 [pinometostat]
How it was run: as §1

[14] = compound: CC1=C(C(CC(=O)N1)C2=CC=C(C=C2)C(F)(F)F)C(=O)NC3=C(C=C4C(=C3)C=NN4)F
How it was run: as §1

[15] = compound: CC1=C(C2=C(C=C1)C(=O)C3=CC=CC=C3N2CCCN)C
How it was run: as §1

Measured: log2 fold change

POLR3B (UniProt Q9NW08)
inactive: erlotinib -0.022 | [1] -0.027 | [2] -0.003 | [3] -0.09 | [4] 0.004 | [5] 0.022 | [6] 0.025 | [7] -0.018 | [8] 0.194 | [9] -0.088 | IRAK-1-4 Inhibitor I -0.121 | ibrutinib -0.048 | [10] 0.044 | ralimetinib 0.052 | [11] -0.116 | [12] -0.183 | [13] 0.055 | pinometostat 0.115 | [14] -0.035
active: [15] 0.297

PPIL1 (UniProt Q9Y3C6)
Chain of UniProt Q9Y3C6 (Q9Y3C6 whole entry, looked up): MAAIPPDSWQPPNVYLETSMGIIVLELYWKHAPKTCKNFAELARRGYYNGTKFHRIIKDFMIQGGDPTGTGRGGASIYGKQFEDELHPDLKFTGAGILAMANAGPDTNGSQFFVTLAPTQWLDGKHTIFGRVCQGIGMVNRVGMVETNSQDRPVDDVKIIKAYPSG
inactive: erlotinib 0.019 | [1] -0.009 | [2] -0.027 | [3] -0.012 | [4] 0.024 | [5] 0.061 | [6] -0.013 | [7] -0.025 | [8] -0.007 | [9] -0.027 | IRAK-1-4 Inhibitor I -0.046 | ibrutinib -0.011 | ralimetinib -0.02 | [11] -0.038 | [12] 0.08 | [13] 0.09 | pinometostat 0.082 | [14] 0.004 | [15] 0.172
active: [10] 0.225

PRKACB isoform 2 (UniProt P22694)
inactive: erlotinib 0.013 | [1] 0.049 | [2] -0.065 | [3] 0.072 | [4] 0.007 | [5] 0.008 | [6] -0.034 | [7] -0.096 | [8] -0.095 | [9] 0.007 | IRAK-1-4 Inhibitor I -0.007 | ibrutinib -0.032 | [10] -0.067 | ralimetinib -0.035 | [11] -0.011 | [12] -0.012 | [13] 0.054 | pinometostat -0.008 | [14] -0.034 | [15] 0.044

POGLUT1 (UniProt Q8NBL1)
Chain of UniProt Q8NBL1 (Q8NBL1 whole entry, looked up): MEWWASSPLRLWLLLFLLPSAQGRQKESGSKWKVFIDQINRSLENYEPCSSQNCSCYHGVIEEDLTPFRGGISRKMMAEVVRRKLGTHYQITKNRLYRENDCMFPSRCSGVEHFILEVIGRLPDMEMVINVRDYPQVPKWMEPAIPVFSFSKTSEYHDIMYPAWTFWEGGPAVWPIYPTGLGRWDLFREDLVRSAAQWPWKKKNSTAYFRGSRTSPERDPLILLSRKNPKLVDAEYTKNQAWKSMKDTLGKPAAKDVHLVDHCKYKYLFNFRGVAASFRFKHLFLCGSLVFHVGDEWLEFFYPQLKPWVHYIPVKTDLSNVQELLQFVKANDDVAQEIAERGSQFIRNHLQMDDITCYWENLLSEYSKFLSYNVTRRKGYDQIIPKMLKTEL
inactive: erlotinib 0.006 | [1] -0.046 | [2] -0.041 | [3] -0.004 | [4] 0.055 | [5] 0.026 | [6] 0.167 | [7] -0.013 | [8] -0.007 | [9] -0.041 | IRAK-1-4 Inhibitor I -0.032 | ibrutinib -0.03 | [10] -0.047 | ralimetinib 0.162 | [11] 0.058 | [12] 0.055 | [13] -0.106 | pinometostat 0.026 | [14] 0.009 | [15] 0.016

PIP4K2B (UniProt P78356)
Chain of UniProt P78356 (P78356 whole entry, looked up): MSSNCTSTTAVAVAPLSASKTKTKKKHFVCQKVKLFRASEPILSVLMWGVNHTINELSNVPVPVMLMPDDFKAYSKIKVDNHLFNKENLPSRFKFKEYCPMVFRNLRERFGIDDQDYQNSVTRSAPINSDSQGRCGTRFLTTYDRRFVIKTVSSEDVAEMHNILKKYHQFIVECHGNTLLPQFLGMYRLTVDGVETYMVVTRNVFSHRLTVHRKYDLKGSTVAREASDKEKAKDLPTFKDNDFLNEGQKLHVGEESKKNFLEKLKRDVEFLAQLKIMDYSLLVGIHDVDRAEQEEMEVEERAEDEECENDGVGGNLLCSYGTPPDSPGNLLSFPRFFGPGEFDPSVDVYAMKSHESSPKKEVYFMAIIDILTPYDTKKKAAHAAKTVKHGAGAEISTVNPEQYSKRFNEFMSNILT
inactive: erlotinib 0.16 | [1] -0.022 | [2] 0.082 | [3] -0.083 | [4] 0.017 | [5] 0.244 | [6] 0.104 | [7] 0.096 | [8] 0.13 | [9] 0.037 | IRAK-1-4 Inhibitor I 0.254 | ibrutinib 0.01 | ralimetinib 0.005 | [11] -0.149 | [12] 0.033 | [13] -0.034 | pinometostat -0.014 | [14] -0.11 | [15] 0.065
active: [10] 0.856

PSMB6 (UniProt P28072)
Chain of UniProt P28072 (P28072 whole entry, looked up): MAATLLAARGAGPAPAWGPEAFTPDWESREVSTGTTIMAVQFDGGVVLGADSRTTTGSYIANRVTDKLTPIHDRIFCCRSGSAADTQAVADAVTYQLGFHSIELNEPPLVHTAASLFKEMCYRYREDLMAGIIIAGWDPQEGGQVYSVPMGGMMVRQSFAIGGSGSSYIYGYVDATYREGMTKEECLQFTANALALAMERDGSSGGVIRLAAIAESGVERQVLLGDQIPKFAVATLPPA
inactive: erlotinib -0.067 | [1] -0.079 | [2] -0.024 | [3] -0.001 | [4] -0.068 | [5] -0.006 | [6] -0.046 | [7] -0.012 | [8] 0.011 | [9] 0.042 | IRAK-1-4 Inhibitor I -0.007 | ibrutinib -0.025 | [10] 0.049 | ralimetinib -0.045 | [11] 0.045 | [12] 0.129 | pinometostat -0.053 | [14] 0.046 | [15] 0
active: [13] 0.4

PLSCR1 (UniProt O15162)
inactive: erlotinib -0.023 | [1] 0.03 | [2] 0.089 | [3] 0.077 | [4] -0.004 | [5] 0.022 | [6] 0.061 | [7] -0.04 | [8] -0.008 | [9] 0.05 | IRAK-1-4 Inhibitor I -0.003 | ibrutinib 0.002 | [10] -0.025 | ralimetinib -0.046 | [11] 0.047 | [12] 0.031 | [13] -0.036 | pinometostat -0.015 | [14] -0.011 | [15] 0.031

QRICH1 (UniProt Q2TAL8)
Chain of UniProt Q2TAL8 (Q2TAL8 whole entry, looked up): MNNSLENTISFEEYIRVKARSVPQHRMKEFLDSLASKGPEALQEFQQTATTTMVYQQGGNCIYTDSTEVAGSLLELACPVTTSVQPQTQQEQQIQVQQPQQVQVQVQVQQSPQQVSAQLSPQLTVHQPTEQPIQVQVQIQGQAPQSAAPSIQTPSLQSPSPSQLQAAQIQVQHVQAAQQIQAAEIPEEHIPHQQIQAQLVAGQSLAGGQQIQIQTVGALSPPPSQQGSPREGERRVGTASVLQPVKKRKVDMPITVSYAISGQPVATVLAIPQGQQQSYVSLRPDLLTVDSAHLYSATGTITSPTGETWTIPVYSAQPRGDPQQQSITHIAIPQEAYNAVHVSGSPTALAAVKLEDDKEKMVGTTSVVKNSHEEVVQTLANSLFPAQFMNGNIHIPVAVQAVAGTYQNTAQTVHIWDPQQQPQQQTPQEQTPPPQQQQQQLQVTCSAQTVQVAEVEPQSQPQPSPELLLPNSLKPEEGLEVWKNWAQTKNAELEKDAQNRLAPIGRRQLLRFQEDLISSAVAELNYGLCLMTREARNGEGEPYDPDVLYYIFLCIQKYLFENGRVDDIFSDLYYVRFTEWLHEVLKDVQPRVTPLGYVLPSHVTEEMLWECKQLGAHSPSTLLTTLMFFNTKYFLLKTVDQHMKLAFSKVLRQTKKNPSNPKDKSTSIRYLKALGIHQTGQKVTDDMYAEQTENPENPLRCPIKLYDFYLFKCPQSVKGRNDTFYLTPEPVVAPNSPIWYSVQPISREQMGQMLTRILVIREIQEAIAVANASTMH
inactive: erlotinib 0.066 | [1] 0.361 | [2] -0.023 | [3] 0 | [4] 0.282 | [5] 0.059 | [6] -0.053 | [7] -0.007 | [8] 0.014 | [9] -0.076 | IRAK-1-4 Inhibitor I -0.108 | ibrutinib -0.024 | [10] 0.048 | ralimetinib 0.055 | [11] -0.237 | [12] -0.321 | [13] 0.08 | pinometostat 0.026 | [14] 0.029 | [15] -0.08

PDE4DIP isoform 4 (UniProt Q5VU43)
inactive: erlotinib 0.027 | [1] -0.002 | [2] 0.186 | [3] 0.01 | [4] 0.089 | [5] -0.043 | [6] -0.059 | [7] -0.02 | [8] -0.037 | [9] -0.061 | IRAK-1-4 Inhibitor I -0.006 | ibrutinib 0.001 | [10] 0.045 | ralimetinib 0.011 | [11] -0.08 | [12] 0.035 | [13] 0.087 | pinometostat -0.05 | [14] 0.069 | [15] 0.088

PRKCG (UniProt P05129)
inactive: erlotinib -0.04 | [1] 0.058 | [2] 0.052 | [3] 0.04 | [4] 0.144 | [5] -0.033 | [6] 0.074 | [7] 0.023 | [8] -0.052 | [9] -0.138 | IRAK-1-4 Inhibitor I 0.025 | ibrutinib -0.024 | [10] -0.351 | ralimetinib 0.049 | [11] -0.099 | [12] -0.097 | [13] 0.055 | pinometostat 0.054 | [14] 0.037 | [15] 0.028

PTGR2 (UniProt Q8N8N7)
inactive: erlotinib -0.015 | [1] -0.027 | [2] 0.016 | [3] -0.023 | [4] 0.365 | [5] -0.01 | [6] 0.062 | [7] 0.056 | [8] -0.023 | [9] 0.131 | IRAK-1-4 Inhibitor I 0 | ibrutinib 0.321 | [10] -0.328 | ralimetinib -0.016 | [11] -0.042 | [12] 0.121 | [13] 0.001 | pinometostat 0.074 | [14] 0.005 | [15] 0.011

PTP4A2 (UniProt Q12974)
Chain of UniProt Q12974 (Q12974 whole entry, looked up): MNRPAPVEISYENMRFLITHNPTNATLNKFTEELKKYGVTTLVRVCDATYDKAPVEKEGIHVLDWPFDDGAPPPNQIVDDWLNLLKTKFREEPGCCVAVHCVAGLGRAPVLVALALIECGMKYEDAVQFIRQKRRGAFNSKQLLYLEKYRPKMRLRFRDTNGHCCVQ
inactive: erlotinib -0.054 | [1] 0.03 | [2] 0.134 | [3] 0.049 | [4] 0.018 | [5] -0.051 | [6] 0.205 | [7] -0.125 | [8] -0.029 | [9] -0.097 | IRAK-1-4 Inhibitor I 0.019 | ibrutinib 0.16 | [10] 0.065 | ralimetinib 0.051 | [11] -0.051 | [12] 0.035 | [13] -0.157 | pinometostat -0.044 | [14] 0.191 | [15] -0.164

PRPF4B (UniProt Q13523)
Chain of UniProt Q13523 (Q13523 whole entry, looked up): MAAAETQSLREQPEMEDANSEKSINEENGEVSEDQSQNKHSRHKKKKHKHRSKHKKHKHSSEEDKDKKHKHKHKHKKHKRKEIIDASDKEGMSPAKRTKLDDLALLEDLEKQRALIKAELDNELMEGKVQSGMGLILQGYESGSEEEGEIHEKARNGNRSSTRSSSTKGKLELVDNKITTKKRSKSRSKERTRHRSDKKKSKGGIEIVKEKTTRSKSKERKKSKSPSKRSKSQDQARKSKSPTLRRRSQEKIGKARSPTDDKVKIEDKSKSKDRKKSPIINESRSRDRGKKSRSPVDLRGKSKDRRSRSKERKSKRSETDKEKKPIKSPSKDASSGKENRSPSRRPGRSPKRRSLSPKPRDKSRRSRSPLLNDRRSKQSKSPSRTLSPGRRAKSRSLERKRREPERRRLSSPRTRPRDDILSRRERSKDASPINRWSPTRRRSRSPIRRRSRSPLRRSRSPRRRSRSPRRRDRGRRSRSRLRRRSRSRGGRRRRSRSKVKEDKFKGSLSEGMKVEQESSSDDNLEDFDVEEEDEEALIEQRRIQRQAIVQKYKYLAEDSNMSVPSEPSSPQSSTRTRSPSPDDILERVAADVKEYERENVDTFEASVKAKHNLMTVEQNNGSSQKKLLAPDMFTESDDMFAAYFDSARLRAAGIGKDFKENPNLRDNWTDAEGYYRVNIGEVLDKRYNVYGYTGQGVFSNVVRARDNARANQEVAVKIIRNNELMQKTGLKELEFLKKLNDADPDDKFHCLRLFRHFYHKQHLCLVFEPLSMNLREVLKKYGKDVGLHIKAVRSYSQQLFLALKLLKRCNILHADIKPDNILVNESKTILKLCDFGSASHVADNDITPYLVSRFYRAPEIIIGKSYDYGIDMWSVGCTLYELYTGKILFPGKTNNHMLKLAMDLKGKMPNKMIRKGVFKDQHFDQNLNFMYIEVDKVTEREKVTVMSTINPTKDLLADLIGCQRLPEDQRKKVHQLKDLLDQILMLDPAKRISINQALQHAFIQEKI
inactive: erlotinib 0.002 | [1] 0.044 | [2] -0.213 | [3] 0.074 | [4] -0.046 | [5] -0.064 | [6] -0.14 | [7] -0.12 | [8] -0.103 | [9] -0.113 | IRAK-1-4 Inhibitor I -0.126 | ibrutinib -0.015 | [10] -0.263 | ralimetinib -0.001 | [11] 0.138 | [12] -0.029 | [13] 0.077 | pinometostat 0.099 | [14] -0.006 | [15] -0.209

PHAX (UniProt Q9H814)
active: [15] -0.253
inactive: erlotinib -0.004 | [1] 0.042 | [2] 0.045 | [3] 0.009 | [4] 0.023 | [5] 0.054 | [6] -0.047 | [7] -0.101 | [8] -0.013 | [9] 0.059 | IRAK-1-4 Inhibitor I 0.015 | ibrutinib 0.027 | [10] -0.041 | ralimetinib 0.002 | [11] 0.024 | [12] -0.16 | [13] 0.019 | pinometostat 0.016 | [14] 0.071

POLR2I (UniProt P36954)
inactive: erlotinib -0.058 | [1] -0.107 | [2] 0.108 | [3] 0.068 | [4] -0.073 | [5] -0.117 | [6] 0.079 | [7] -0.043 | [8] -0.092 | [9] 0 | IRAK-1-4 Inhibitor I 0.045 | ibrutinib 0.136 | ralimetinib -0.079 | [11] 0.035 | [12] 0.389 | [13] 0.03 | pinometostat -0.024 | [14] 0 | [15] 0.324
active: [10] 0.425

PDE2A (UniProt O00408)
Chain of UniProt O00408 (O00408 whole entry, looked up): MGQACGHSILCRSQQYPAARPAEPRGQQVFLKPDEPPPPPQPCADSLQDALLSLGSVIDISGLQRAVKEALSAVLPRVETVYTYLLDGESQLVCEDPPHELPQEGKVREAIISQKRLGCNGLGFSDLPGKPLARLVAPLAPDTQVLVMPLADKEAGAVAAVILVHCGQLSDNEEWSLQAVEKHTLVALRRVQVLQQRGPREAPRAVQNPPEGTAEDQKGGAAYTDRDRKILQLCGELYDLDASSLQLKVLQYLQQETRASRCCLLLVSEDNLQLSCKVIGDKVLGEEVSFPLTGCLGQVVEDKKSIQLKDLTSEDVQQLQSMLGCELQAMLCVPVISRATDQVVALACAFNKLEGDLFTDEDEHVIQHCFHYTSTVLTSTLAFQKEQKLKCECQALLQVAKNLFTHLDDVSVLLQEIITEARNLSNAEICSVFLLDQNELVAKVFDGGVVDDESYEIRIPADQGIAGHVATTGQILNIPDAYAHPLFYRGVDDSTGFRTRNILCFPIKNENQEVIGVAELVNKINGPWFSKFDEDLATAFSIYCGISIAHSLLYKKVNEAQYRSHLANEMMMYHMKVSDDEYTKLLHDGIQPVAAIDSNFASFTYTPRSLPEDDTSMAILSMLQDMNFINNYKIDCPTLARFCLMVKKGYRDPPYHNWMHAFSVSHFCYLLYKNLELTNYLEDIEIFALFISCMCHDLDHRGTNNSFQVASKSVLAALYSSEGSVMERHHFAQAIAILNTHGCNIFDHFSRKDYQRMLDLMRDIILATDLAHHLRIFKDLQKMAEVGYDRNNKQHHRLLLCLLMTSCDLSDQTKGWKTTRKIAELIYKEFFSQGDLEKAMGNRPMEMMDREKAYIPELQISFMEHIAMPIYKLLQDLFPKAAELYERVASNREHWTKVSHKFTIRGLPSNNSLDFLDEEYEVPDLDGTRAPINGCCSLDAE
inactive: erlotinib -0.055 | [2] -0.011 | [3] -0.034 | [4] 0.161 | [5] -0.099 | [6] 0.137 | [7] 0.113 | [8] -0.077 | [9] 0.184 | IRAK-1-4 Inhibitor I 0.083 | ibrutinib 0.026 | [10] -0.001 | ralimetinib 0.12 | [11] -0.082 | [12] 0.014 | [13] -0.009 | pinometostat -0.007 | [14] -0.064 | [15] 0.043
active: [1] -0.521
